Only some compounds are listed: those with a hit (about 12% of all), similar ones and a draw of the others.
BAZ2B block: BAZ2B (human) inhibition | AlphaScreen BAZ2B-H3K14Ac peptide displacement | AID 504333 | Potency, µM (top dose mostly 114 µM), without a hit: at the top dose activity change, negative = inhibition, usual class: inhibitors | actives 4.4% (n = 360,000); further: on the % scale 0 is the no-effect control and ±100 the full control effect; nearly all actives have a fitted effect of over 60% in size
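Multi-concentration screen (max 110 uM) measuring displacement of acetylated histone H3 peptide from BAZ2B by AlphaScreen, using 50 nM protein, 50 nM peptide and 10 ug/mL streptavidin donor plus Ni-chelate acceptor beads.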
HP1b chromo inh: blocks HP1-beta chromodomain binding to methylated histone tails; P83916; AlphaScreen HP1-beta / biotin-H3K9me3 peptide binding; Potency, µM (doses to about 114 µM), inactives show top-dose activity change, negative = inhibition, actives largely listed as inhibitors; actives 0.56% (n = 390,000); AID 540317; further: nearly all actives have a fitted effect of over 70% in size
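HP1-beta protein (50 nM final) preincubated 30 min at room temperature with biotinylated H3(1-18)K9me3 peptide (50 nM) in PBS pH 7.4, 0.01% Tween-20, then compound added for 30 min. AlphaScreen streptavidin donor/nickel chelate acceptor beads (10 ug/mL final), 30 min dark, luminescence read.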
G9a block: G9a (human) methyltransferase inhibition; Q96KQ7; G9a H3K9 monomethylation, AlphaScreen, 2 h; Potency, µM (series often up to 102 µM), inactives show top-dose activity, negative = inhibition, usual class: inhibitors; actives 8.8% (n = 350,000); AID 504332; further: on the % scale 0 is the no-effect control and ±100 the full control effect; nearly all actives have a fitted effect of over 75% in size
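AlphaScreen read-out: biotin-H3K9 peptide (500 nM) methylation by 20 nM enzyme with 20 uM SAM, 2 h at room temperature after 15 min compound preincubation; anti-monomethyl H3K9 antibody plus donor/acceptor beads, 10 min dark.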
L3MBTL1 inh: inhibitors of human L3MBTL1; Potency, µM (top dose mostly 57.1 µM), for the others: at the highest dose activity, negative = inhibition, most hits filed as inhibitors; Q9Y468; actives 0.66% (n = 230,000); AlphaScreen L3MBTL1–H3K9me1 peptide binding; further: on the % scale 0 is the no-effect control and ±100 the full control effect; nearly all actives have a fitted effect of over 60% in size
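AlphaScreen assay: L3MBTL1 (50 nM final) was preincubated 30 min at room temperature with biotinylated H3(1-15)K9me1 peptide (75 nM final), then 30 min with library compounds; streptavidin donor and nickel chelate acceptor beads (10 ug/mL final) added, 30 min dark.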
Sfp PPTase inh: inhibitors of Bacillus subtilis Sfp phosphopantetheinyl transferase; Biochemical Sfp PPTase activity, qHTS; Q9F4F7; actives 3.5% (n = 310,000); Potency, µM, for inactives: largest response in the series, negative = inhibition, most hits filed as inhibitors; AID 1490;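 further: the enzyme is Sfp with the accession as filed and its product quenches rhodamine fluorescence; 0% = enzyme reaction without inhibitor and -100% = no enzyme wells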
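Buffer: 50 mM Hepes-Na pH 7.6, 10 mM MgCl2, 0.01% Nonidet P-40, 0.01% BSA. Enzyme 15 nM, pre-exposed to compound 15 min; substrates then added and fluorescence change tracked over 30 min.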
JMJD2A Tudor inh: blocks the human JMJD2A Tudor domain. actives 4.4% (n = 390,000). O75164. Potency, µM (doses to about 114 µM), for the others: at the top dose activity change, negative = inhibition, usual class: inhibitors. AID 504339. AlphaScreen JMJD2A-Tudor / H3K4me3 peptide binding; further: on the % scale 0 is the no-effect control and ±100 the full control effect; nearly all actives have a fitted effect of over 50% in size
Target sequence (O75164 whole entry, looked up, the tested form may be a part): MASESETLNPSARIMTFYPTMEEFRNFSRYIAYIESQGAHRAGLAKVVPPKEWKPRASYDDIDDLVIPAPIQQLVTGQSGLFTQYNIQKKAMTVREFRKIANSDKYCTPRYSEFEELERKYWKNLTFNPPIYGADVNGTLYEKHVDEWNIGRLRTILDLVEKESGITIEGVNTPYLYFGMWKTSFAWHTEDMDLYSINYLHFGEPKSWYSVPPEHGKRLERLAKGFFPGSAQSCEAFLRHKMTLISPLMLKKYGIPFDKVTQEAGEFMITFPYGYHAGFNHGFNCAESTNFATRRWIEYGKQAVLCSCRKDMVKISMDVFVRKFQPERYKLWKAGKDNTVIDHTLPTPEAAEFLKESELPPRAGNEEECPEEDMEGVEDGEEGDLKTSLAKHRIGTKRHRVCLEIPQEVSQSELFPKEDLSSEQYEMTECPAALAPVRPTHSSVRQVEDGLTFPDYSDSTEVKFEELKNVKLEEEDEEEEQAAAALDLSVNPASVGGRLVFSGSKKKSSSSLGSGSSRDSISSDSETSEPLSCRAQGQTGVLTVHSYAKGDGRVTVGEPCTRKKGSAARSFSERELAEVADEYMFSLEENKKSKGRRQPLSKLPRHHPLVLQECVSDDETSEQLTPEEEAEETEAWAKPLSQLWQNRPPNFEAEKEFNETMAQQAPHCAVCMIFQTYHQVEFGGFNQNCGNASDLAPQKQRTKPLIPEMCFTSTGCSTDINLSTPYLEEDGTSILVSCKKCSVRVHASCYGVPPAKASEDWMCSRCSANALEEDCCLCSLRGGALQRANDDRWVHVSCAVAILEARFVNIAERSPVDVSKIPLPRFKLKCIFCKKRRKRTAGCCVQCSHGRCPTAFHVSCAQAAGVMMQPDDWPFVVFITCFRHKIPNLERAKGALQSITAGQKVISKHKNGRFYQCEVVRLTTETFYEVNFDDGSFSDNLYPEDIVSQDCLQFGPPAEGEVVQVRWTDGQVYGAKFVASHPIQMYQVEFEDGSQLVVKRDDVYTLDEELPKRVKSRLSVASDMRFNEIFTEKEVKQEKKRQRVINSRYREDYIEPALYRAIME
The depositor's hits bear a star; ? = inconclusive; . = no result given; ! = not active in a repeat; [ ] = dose if it differs, or a comment. The call rests on the fitted dose curve; in most records, active means well fitted curve in the direction sought with a large enough effect; inconclusive means small, poorly fitted or top-dose-only effect, or another doubt; inactive means no such curve, though single readings can be large; an effect the other way counts as inactive or inconclusive. Potency means the concentration at half of the fitted maximal effect.

SMILES	BAZ2B block	HP1b chromo inh	G9a block	L3MBTL1 inh	Sfp PPTase inh	JMJD2A Tudor inh
Cc1ccc(/C=N/n2cnnc2)s1	3%	17%	22%	7%	8%	17%
COCc1cc(=O)[nH]c(Nc2nc3ccccc3o2)n1	40µM*	47%	68%[59 µM]	0%	?	79µM*
Cn1c(-c2ccc(F)cc2)cnc1SCC(=O)N1CCCc2ccccc21	32µM*	?	45µM*	-17%	-7%	-29%[57.1 µM]
O=C(CN1CCN(c2cccc(Cl)c2)CC1)Nc1nccs1	?	23%	40µM*	3%	6%	-6%
Cc1sc2nc[nH]c(=S)c2c1-c1ccccc1	-27%	-15%	-32%	7%	6%	?
COc1ccc(-n2c(-c3ccc(Br)cc3)nc(=S)c3c2CCCC3)cc1	2%	36%	?	1%	22%	3%
COc1cc(C(=S)N2CCN(C(c3ccccc3)c3ccccc3)CC2)cc(OC)c1O	40µM*	?	7.9µM*	-17%	16µM*	56µM*
O=C(NCc1ccco1)C1Cc2ccccc2CN1C(=O)c1ccco1 (stereo unspecified)	79µM*	-5%	-4%	-27%	14%	?
N[C@H](CCCP(=O)(O)O)C(=O)O	.	.	.	.	16%	.
Cc1ccc(C(=O)NC2CCCCC2)cc1S(=O)(=O)N1CCCC1	-22%	32%	13%	.	8%	-1%
CC(C)c1ccc(NC(=O)CSC2=Nc3ccccc3C3=NC(CC(=O)NCc4ccc(F)cc4)C(=O)N23)cc1 (stereo unspecified)	-23%	0%	0%[59 µM]	.	.	?
CCCn1cc(CN2CCC(n3nccc3NC(=O)c3ccc4c(c3)OCO4)CC2)c(C)n1	-3%[57.1 µM]	47%	8%	.	15%	-16%
Cc1cn2c(=O)cc(COC(=O)c3cccc(NC(=O)COc4ccccc4)c3)nc2s1	-12%	14%	-4%[12.7 µM]	.	.	3%
COc1ccccc1N1CCN(CC(O)COc2ccc(Cl)c(C)c2)CC1 (stereo unspecified)	?	-10%	?	.	.	89µM*
COC(=O)c1ccc(S(=O)(=O)NCc2ccccn2)n1C	-6%	39%	?	.	6%	?
COc1cc(S(=O)(=O)NCCc2c(C)[nH]c3ccc(C)cc23)ccc1Br	?	?	?	.	.	50µM*
Cc1cccc(-c2[nH]c(C(C)(C)C)nc2-c2ccc3nccnc3c2)n1	.	.	2%[59 µM]	.	.	.
NC(=O)c1cc(S(=O)(=O)NCc2ccc(Br)cc2)cs1	-10%	31%	-3%	.	19%	-16%
Cc1[nH]c2c(C)cccc2c1CCNS(=O)(=O)c1cccc([N+](=O)[O-])c1	50µM*	?	?	-4%	11%	?
CC(C)[C@@H](CC(=O)N[C@@H]1CCCC[C@H]1C(=O)N[C@H](CC(=O)N[C@@H](CCC(=O)O)CC(=O)O)Cc1ccccc1)NC(=O)C[C@H](CO)NC(=O)[C@@H]1CCCC[C@H]1N	.	.	.	.	10%	.
COc1cc2c(cc1OC)C(COc1ccc(C(C)C)cc1)N(C(=O)COc1ccccc1)CC2 (stereo unspecified)	-24%	-6%	-36%[59 µM]	.	.	?
CCN(C(=O)c1ccc2c(=O)n3c(nc2c1)CCCCC3)c1cc(C)ccc1C	4%	34%	0%[59 µM]	.	.	4%
O=S1(=O)c2ccccc2N=NN1Cc1ccc(Cl)c(Cl)c1	79µM*	.	2.8µM*	.	56µM*	.
COc1ccccc1C(=O)NCc1n[nH]c(=S)n1Cc1ccccc1	-3%	43%	?	0%	12%	35µM*
OC(CNCc1ccc(Cl)cc1)COc1ccccc1 (stereo unspecified)	56µM*	?	-46%	.	-25%	20µM*
SMILES	BAZ2B block	HP1b chromo inh	G9a block	L3MBTL1 inh	Sfp PPTase inh	JMJD2A Tudor inh
COc1ccc2nc3cc(Cl)ccc3c(Nc3ccc(O)c(CN4CCN(C)CC4)c3)c2c1	.	16µM*	.	.	.	32µM*
NCCC1CCCC(CCN)N1 (stereo unspecified)	3%	23%	8.9µM*!	-1%	.	-7%
O=[N+]([O-])c1cccc(-c2csc(Nc3ccccc3)n2)c1	?	-25%	40µM*	-12%	-14%	?
CCN(CC)c1ccc(-c2n[nH]c(=S)n2-c2ccccc2C)cc1	?	0%	?	?	?	-27%
N#C/C(=C\c1ccc(O)c(Br)c1)C(=O)N1CCCCC1	-13%	22%	.	0%	4%	-14%
COc1cccc2c(SCC(=O)N/N=C/c3ccc(O)c(O)c3)cc(C)nc12	?	-3%	35µM*	-28%	4%	?
COc1ccc(/C=C/C(=O)Nc2ccccc2)cc1OC	-15%	29%	-35%	2%	0%	-7%
Cc1nc2cc(N=NC3=C(O)CCCC3=O)ccc2s1	56µM*	-17%	?	-26%	-9%	?
CCOc1cc(C2C(C(C)=O)=C(O)C(=O)N2CCc2c[nH]c3ccccc23)ccc1O (stereo unspecified)	-32%	19%	?	0%	4%	-18%
C=C1CCC[C@]2(C)C[C@H]3OC(=O)[C@H](CNCCc4ccccc4OC)C3CC12 (stereo partly specified)	.	.	.	.	56µM*	.
O=C(N/N=C/C(Cl)=C/c1ccccc1)c1ccccc1F	-16%	-18%	32µM*	.	-6%	-27%
